Measurements taken from PubChem BioAssay AID623870 (Broad Institute, 2012).
Hit rate of the full screen: of about 390,000 compounds, about 2,600 (0.67%) were called active. For the sample, actives were picked, then their nearest neighbours and some compounds at random. Values without a mark were called inactive.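 How the source made its calls: active means mean inhibition of replicates at least 50% and at least half of replicates each reaching 50%; inconclusive means half or more replicates reach 50% but mean below 50%; inactive means the rest.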

biological target: Transforming acidic coiled-coil-containing protein 3 (Homo sapiens) (UniProt Q9Y6A5); experiment: disruptors of ARNT/TACC3 protein interaction, primary screen, biochemical, AlphaScreen, single concentration (AID 623870); settings: AlphaScreen His-ARNT PAS-B/GST-TACC3 binding, luminescence; at 9.99 µM; hits give high values; TACC3 fragment carries E629A point mutation;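 further: 0% = complete ARNT plus TACC3 wells and 100% = ARNT alone without TACC3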

SMILES | inhibition
CC(Nc1nc(C(F)(F)F)nc2ccccc12)c1cccs1 (configuration not stated) | -5.59%
C[C@H]1CN([C@@H](C)CO)C(=O)c2cc(C3=CCCC3)cnc2O[C@@H]1CN(C)C(=O)c1ccccc1 | -1.02%
CN1C(=O)c2cc(NC(=O)c3cnccn3)ccc2OC[C@@H]2O[C@H](CC(=O)NC3CCC3)CC[C@@H]21 | -9.79%
COc1ccc(S(=O)(=O)N2C[C@@H](O)COC[C@H]3O[C@H](CC(=O)N[C@H]4CCN(Cc5ccccc5)C4)CC[C@@H]32)cc1 | -2.17%
C[C@@H]1CN([C@H](C)CO)S(=O)(=O)c2ccc(-c3ccncc3)cc2O[C@@H]1CN(C)C(=O)CN(C)C | 12%
CO[C@@H]1CC[C@@H]2CCOc3ccc(C#N)cc3C(=O)N(C)C[C@@H](C)C(=O)N(C)C[C@@H]1O2 | -7.05%
Oc1ccc(N=Nc2nccs2)c(O)c1 | 80.9% (active)
O=C(CC1CC1)N1[C@H](CO)[C@@H]2c3ccccc3N(S(=O)(=O)c3ccc(F)cc3)C[C@@H]21 | -6.11%
C[C@H]1CN([C@@H](C)CO)C(=O)Cc2cc(NC(=O)Nc3cccc4ccccc34)ccc2O[C@@H]1CN(C)C | -6.19%
Cc1ccccc1Nc1nc(N)nc(CN2CCN(c3ccccn3)CC2)n1 | 86% (active)
CC(=O)Nc1ccc2c(c1)C(=O)N(C)[C@H]1CC[C@@H](CC(=O)NCC3CC3)O[C@H]1CO2 | -14.7%
C[C@@H]1CCCCO[C@@H](CN(C)S(=O)(=O)c2cn(C)cn2)[C@H](C)CN([C@H](C)CO)C(=O)c2cc(NC(=O)NC3CCCCC3)ccc2O1 | -15%
C[C@H](CO)N1C[C@H](C)[C@H](CN(C)C(=O)Cc2ccccn2)Oc2ncc(-c3cncnc3)cc2C1=O | -0.547%
CC1CCN(S(=O)(=O)c2nnc(NC(=O)COc3ccccc3F)s2)CC1 | 31.3%
C[C@H](CO)N1C[C@H](C)[C@@H](CN(C)C(=O)C2CCCCC2)Oc2cc(C3=CCCC3)ccc2S1(=O)=O | 5.91%
O=C(C[C@@H]1C[C@@H]2c3cc(NC(=O)c4ccc5c(c4)OCO5)ccc3O[C@@H]2[C@@H](CO)O1)NCC1CC1 | -5.9%
C[C@H]1CN([C@@H](C)CO)C(=O)c2cccc(NC(=O)Nc3ccccc3)c2O[C@H]1CN(C)Cc1ccc(C(F)(F)F)cc1 | 7.66%
C[C@@H]1CN([C@H](C)CO)C(=O)c2cccc(NS(=O)(=O)c3cccs3)c2O[C@@H]1CN(C)C(=O)Nc1cccc2ccccc12 | 26.7%
O=C(COC(=O)CSc1nnc(-c2ccc(Cl)cc2)o1)Nc1cc(Cl)cc(Cl)c1 | 2.05%
CO[C@H]1CN(C)C(=O)c2cc(NC(=O)Nc3cccc(F)c3)ccc2OC[C@H](C)N(C(C)=O)C[C@H]1C | 28%
O=C(NC1=CC(=O)c2ccccc2C1=O)c1ccccc1 | 2.4% (active)
Cc1ccc(S(=O)(=O)NCC[C@H]2CC[C@@H](NS(=O)(=O)c3ccccc3Cl)[C@H](CO)O2)cc1 | 2.36%
O=C(C1CCCC1)N1[C@H](CO)[C@@H]2c3ccccc3N(S(=O)(=O)c3ccccc3)C[C@@H]21 | -1.74%
CCCNC(=O)C[C@@H]1CC[C@H]2[C@H](COc3ccc(NC(=O)CCC)cc3C(=O)N2C)O1 | -12.3%

SMILES | inhibition
COc1ccccc1C(=O)Nc1ccc2c(c1)C(=O)N(C)C[C@@H](OC)[C@@H](C)CN(C)[C@H](C)CO2 | 5.81%
Cc1ccc(S(=O)(=O)N(C)C[C@@H]2Oc3c(NC(=O)c4nc5ccccc5s4)cccc3C(=O)N([C@H](C)CO)C[C@@H]2C)cc1 | 9.91%
C[C@@H]1CCCCO[C@H](CN(C)C(=O)CCC(F)(F)F)[C@H](C)CN([C@@H](C)CO)C(=O)c2cc(NC(=O)CCCCCC(=O)Nc3ccccc3N)ccc2O1 | 0.568%
COc1ccccc1S(=O)(=O)N[C@@H]1C=C[C@H](CC(=O)N2CCOCC2)O[C@@H]1CO | -20.1%
O=C(CN1C(=O)COc2ccc(Cl)cc21)Nc1ccc(N2CCOCC2)cc1 | 2.76%
COc1ccc(NC(=O)N(C)C[C@H]2Oc3c(NC(=O)NC(C)C)cccc3C(=O)N([C@@H](C)CO)C[C@H]2C)cc1 | -14%
CCOc1cc(/C=N/n2cnnc2)c(Br)cc1O | 7.91%
COc1ccccc1-c1cccc(-c2nc(C(=O)N3CCN(C)CC3)cc3c2[C@H](CCO)N([S@@](=O)C(C)(C)C)C3)c1 | 51.3% (active)
CC(C)CN(C(=O)COC(=O)c1ccc2ccccc2c1)c1c(N)n(Cc2ccccc2)c(=O)[nH]c1=O | -0.235%
CNC[C@@H]1Oc2ccc(NC(=O)C3CCCCC3)cc2CC(=O)N([C@@H](C)CO)C[C@H]1C | -6.19%
CCC(C)[C@@H](C(=O)N1CCNCC1)n1cc(CCCCN)nn1 (some centres not stated) | 7.8%
CCN(C(=O)Cc1nc(N)n[nH]1)C1(C(=O)Nc2ccccc2)CCCCC1 | 73.1% (active)
COc1ccccc1C1C(C#N)=C(N)Oc2c1c(-c1ccccc1)nn2-c1ccccc1 (configuration not stated) | 2.34%
COc1ccc(-n2c(O)c(C=NCC(c3ccco3)N3CCCC3)c3ccccc3c2=O)cc1OC (configuration not stated) | 5.52%
O=C(Nc1nncs1)c1cccc(S(=O)(=O)N2CCCCC2)c1 | -5.27%
COc1ccc(-c2ccc([C@@H]3[C@@H](C#N)N(C(=O)C4CCC4)[C@@H]3CO)cc2)cc1 | -0.479%
Cn1c(N)c(C(=O)COC(=O)c2ccc3ccccc3c2)c(=O)n(C)c1=O | -4.71%
CCN(/N=C/c1ccccc1)c1cc(=O)n(C)c(=O)[nH]1 | 6.16% (active)
C[C@@H]1CN([C@@H](C)CO)C(=O)c2cc(C#CC3CCCCC3)cnc2O[C@H]1CN(C)S(=O)(=O)c1ccccc1 | 10.2%
C#CCOCCOCCOCCNc1nc(N2CCN(C(=O)C([C@@H](C)O)n3cc([C@@H](N)CCCCN)nn3)CC2)nc(N2CCN(C(=O)[C@H](CCCCN)n3cc(CN)nn3)CC2)n1 (some centres not stated) | 21.2% (active)
C[C@@H]1CN([C@H](C)CO)C(=O)Cc2cc(NC(=O)Nc3cccc4ccccc34)ccc2O[C@@H]1CN(C)Cc1ccc(C(=O)O)cc1 | -8.02% (active)
O=C(NNC1=NCCC1)c1cccc(S(=O)(=O)N2CCCCC2)c1 | 30.6%
COc1ccccc1-c1cnc2c(c1)C(=O)N([C@H](C)CO)C[C@@H](C)[C@@H](CN(C)Cc1ccncc1)O2 | -5.7%
CO[C@@H]1CN(C)C(=O)c2cc(NC(=O)C3CC3)ccc2OC[C@@H](C)N(Cc2nccs2)C[C@@H]1C | -5.42%

SMILES | inhibition
CNC[C@H]1OCCCC[C@H](C)Oc2ccc(NS(C)(=O)=O)cc2C(=O)N([C@@H](C)CO)C[C@H]1C | -0.797%
Oc1c(C(c2ccccn2)N2CCOCC2)ccc2cccnc12 (configuration not stated) | 70.2% (active)
COc1ccc(CC(=O)N/N=C(\C)c2ccccn2)cc1 | 65.8% (active)
CCC(=O)N(C)C[C@H]1Oc2ncc(C#CC(C)C)cc2C(=O)N([C@@H](C)CO)C[C@H]1C | -8.34%
C[C@H]1CN([C@@H](C)CO)C(=O)c2cc(C3=CCCCC3)cnc2O[C@H]1CN(C)Cc1ccncc1 | -9.48%
Cc1c(NC(=O)CSc2cccc3cccnc23)c(=O)n(-c2ccccc2)n1C | 93.2% (active)
O=C(C[C@H]1CC[C@H]2[C@@H](COC[C@H](O)CN2Cc2ccncc2)O1)NCC1CC1 | 14.4%
CN(C)c1ccc2c(c1)[C@H]1C[C@H](CC(=O)O)O[C@H](CO)[C@H]1O2 | 22.1%
C[C@@H]1CN([C@@H](C)CO)C(=O)c2cccc(NS(=O)(=O)c3cn(C)cn3)c2O[C@H]1CN(C)Cc1ccc(Cl)c(Cl)c1 | 4.82%
CC(C)NC(=O)Nc1ccc2c(c1)C(=O)N([C@H](C)CO)C[C@H](C)[C@@H](CN(C)S(=O)(=O)c1ccc(F)cc1)OCCCC[C@H](C)O2 | -7.08%
COc1ccc2ccccc2c1CNCc1ccccn1 | 55.2% (active)
C[C@H](CO)N1C[C@H](C)[C@H](CN(C)C)Oc2ccc(NC(=O)Cc3ccccc3)cc2CC1=O | -9.42%
Fc1ccccc1/C=N/Nc1cc(N2CCCCC2)ncn1 | 22.7%
CCC(=O)N(C)C[C@H]1Oc2cc(C#CCOC)ccc2S(=O)(=O)N([C@H](C)CO)C[C@H]1C | 1.93%
C[C@@H]1CN([C@@H](C)CO)C(=O)c2cccc(NC(=O)Nc3ccc(C(F)(F)F)cc3)c2O[C@@H]1CN(C)S(=O)(=O)c1cccs1 | -2.19%
COc1cccc(C(=O)Nc2ccc3c(c2)C(=O)N(C)[C@@H]2CC[C@H](CC(=O)NCC4CC4)O[C@@H]2CO3)c1 | -14.2%
CCn1cc(/C=C2/SC(=S)NC2=O)c(C)n1 | 23.8% (active)
O=C(CN1CCOCC1)N[C@@H]1CC[C@@H](CCn2cc(C3CCCCC3)nn2)O[C@@H]1CO | 0.304%
CC1=NNC(=O)C1CCC(=O)N/N=C\c1cccc(Cl)c1 (configuration not stated) | 4.23%
COCCNC(=O)Cn1cc(C(=O)c2cccs2)c2ccccc21 | -1.09% (active)
C[C@H](CO)N1C[C@H](C)[C@H](CN(C)C(=O)Nc2cccc3ccccc23)Oc2ccc(NS(C)(=O)=O)cc2C1=O | -5.79%
Cc1ncc(CO)c(/C=N/NC(=O)c2cccc(S(=O)(=O)N3CCCC3)c2)c1O | 75.9% (active)
CO[C@@H]1CN(C)C(=O)c2ccc(NC(=O)Nc3c(C)noc3C)cc2OC[C@@H](C)N(C(=O)Nc2cccc(Cl)c2)C[C@H]1C | 4.61%
Cc1ccc(NC(=O)CSc2nnc(CNC(=O)c3ccccc3F)o2)cc1Cl | 2.2%
